# Results: PubChem BioAssay (EPA / NIEHS)
# The source made the active and inactive calls. The calls were made as follows, unless noted: active = hit-call score of the fitted dose curve at least 0.9, where 1 is the maximum; inconclusive = response in the unintended direction; inactive = score below 0.9.
# Experiment: CEETOX_H295R_MTT_cell_viability: Viability Assessment in the CeeTox HT-H295R MTT Assay (AID 2283718; active = hit-call score of the fitted dose curve at least 0.9, where 1 is the maximum; inactive = score below 0.9)
# Summary of the method: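 MTT reduction (0.5 mg/ml, 4 h at 37 C; absorbance at 570 and 650 nm) gave viability as background-corrected percent change versus controls. H295R cells had 48 h forskolin (10 uM) prestimulation, then 48 h chemical exposure at 0.1% DMSO.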
row,SMILES,outcome
1,Cc1ccn2nc(S(=O)(=O)Nc3c(F)cccc3F)nc2n1,inactive
2,C#CC(C)(C)NC(=O)c1cc(Cl)cc(Cl)c1,inactive
3,O=C(O)c1cc(Oc2ccc(C(F)(F)F)cc2Cl)ccc1[N+](=O)[O-],inactive
4,CC(COc1ccc(Oc2ccccc2)cc1)Oc1ccccn1 (stereo not drawn),inactive
5,CCCCN(CC)c1c([N+](=O)[O-])cc(C(F)(F)F)cc1[N+](=O)[O-],inactive
6,CCCCOC(=O)c1ccccc1C(=O)O,inactive
7,CCCSP(=O)(OCC)Oc1ccc(Br)cc1Cl (stereo not drawn),inactive
8,CC(C)[C@H](C(=O)O[C@H](C#N)c1cccc(Oc2ccccc2)c1)c1ccc(Cl)cc1,inactive
9,CN(C)NC(=O)CCC(=O)O,inactive
10,CNC(=O)Oc1cccc2c1OC(C)(C)O2,inactive
11,CCNc1nc(Cl)nc(NC(C)(C)C#N)n1,inactive
12,CC(C1CC1)C(O)(Cn1cncn1)c1ccc(Cl)cc1 (stereo not drawn),inactive
13,CCOP(=S)(OCC)Oc1ccc2c(C)c(Cl)c(=O)oc2c1,inactive
14,FC(F)C(F)(F)OCC(Cn1cncn1)c1ccc(Cl)cc1Cl (stereo not drawn),inactive
15,CCOP(=O)(NC(C)C)Oc1ccc(SC)c(C)c1 (stereo not drawn),inactive
16,COP(=O)(NC(C)=O)SC (stereo not drawn),inactive
17,CN(C)[C@@H]1C(=O)C(C(N)=O)=C(O)[C@@]2(O)C(=O)C3=C(O)c4c(O)cccc4[C@@](C)(O)[C@H]3[C@H](O)[C@@H]12,inactive
18,COc1cccc(C(=O)NN(C(=O)c2cc(C)cc(C)c2)C(C)(C)C)c1C,inactive

# Experiment: Tanguay_ZF_120hpf_ActivityScore_legacy: (Legacy) Oregon State University Tanguay Lab 120 Hour Post-fertilization zebrafish Assay Score for Activity (AID 2283742);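 as to AC50: dechorionated Tropical 5D wild-type zebrafish embryos held singly per well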
# Summary of the method: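 Binary scoring of mortality and morphology by brightfield at 24 and 120 hpf, summarised into one activity score from 18 components relative to DMSO. Wild-type Tropical 5D zebrafish, chorion removed at 4 hpf, static exposure 6–120 hpf, 28 °C.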
SMILES,AC50,outcome
CSC1=N[C@@](C)(c2ccccc2)C(=O)N1Nc1ccccc1,37.6 µM (active),
O=[N+]([O-])c1cc(C(F)(F)F)c(Cl)c([N+](=O)[O-])c1Nc1ncc(C(F)(F)F)cc1Cl,45.7 µM (active),
Cc1ccn2nc(S(=O)(=O)Nc3c(F)cccc3F)nc2n1,,inactive
Nc1c(Cl)cc([N+](=O)[O-])cc1Cl,93.6 µM (active),
CCCCSP(=O)(SCCCC)SCCCC,,inactive
CCOP(=O)(OCC)Oc1cc(C)nc(C(C)C)n1,,inactive
CC(=NC#N)N(C)Cc1ccc(Cl)nc1,,inactive
CCOP(=S)(Oc1cnc(C(C)(C)C)nc1)OC(C)C (stereo not drawn),,inactive
COc1cc(OC)nc(Sc2cccc(Cl)c2C(=O)O)n1,,inactive
C#CC(C)(C)NC(=O)c1cc(Cl)cc(Cl)c1,,inactive
O=C(O)c1cc(Oc2ccc(C(F)(F)F)cc2Cl)ccc1[N+](=O)[O-],,inactive
CC(COc1ccc(Oc2ccccc2)cc1)Oc1ccccn1 (stereo not drawn),,inactive
CCCCN(CC)c1c([N+](=O)[O-])cc(C(F)(F)F)cc1[N+](=O)[O-],,inactive
CCCCOC(=O)c1ccccc1C(=O)O,,inactive
CN1COCN(Cc2cnc(Cl)s2)C1=N[N+](=O)[O-],,inactive
CCCSP(=O)(OCC)Oc1ccc(Br)cc1Cl (stereo not drawn),,inactive
CC(C)[C@H](C(=O)O[C@H](C#N)c1cccc(Oc2ccccc2)c1)c1ccc(Cl)cc1,1.53 µM (active),
CCOP(=S)(OCC)SCCSCC,,inactive

SMILES,AC50,outcome
CCCCOC(=O)[C@@H](C)Oc1ccc(Oc2ccc(C#N)cc2F)cc1,,inactive
CN(C)NC(=O)CCC(=O)O,,inactive
CNC(=O)Oc1cccc2c1OC(C)(C)O2,,inactive
C[N+]1(C)CCCCC1,,inactive
CCNc1nc(Cl)nc(NC(C)(C)C#N)n1,,inactive
CC(C)=CC1C(C(=O)OCN2C(=O)C3=C(CCCC3)C2=O)C1(C)C (stereo not drawn),,inactive
C=C(C)[C@H]1Cc2c(ccc3c2O[C@@H]2COc4cc(OC)c(OC)cc4[C@@H]2C3=O)O1,0.193 µM (active),
CCCOc1nn(C(=O)NS(=O)(=O)c2ccccc2C(=O)OC)c(=O)n1C,,inactive
COP(=O)(OC)OC(Br)C(Cl)(Cl)Br (stereo not drawn),,inactive
CC(C1CC1)C(O)(Cn1cncn1)c1ccc(Cl)cc1 (stereo not drawn),26.2 µM (active),
CCOP(=S)(OCC)Oc1ccc2c(C)c(Cl)c(=O)oc2c1,,inactive
FC(F)C(F)(F)OCC(Cn1cncn1)c1ccc(Cl)cc1Cl (stereo not drawn),0.00154 µM (active),
CCOP(=O)(NC(C)C)Oc1ccc(SC)c(C)c1 (stereo not drawn),33.3 µM (active),
COP(=O)(NC(C)=O)SC (stereo not drawn),,inactive
Cc1nn(-c2cc(NS(C)(=O)=O)c(Cl)cc2Cl)c(=O)n1C(F)F,,inactive
CN(C)[C@@H]1C(=O)C(C(N)=O)=C(O)[C@@]2(O)C(=O)C3=C(O)c4c(O)cccc4[C@@](C)(O)[C@H]3[C@H](O)[C@@H]12,,inactive
COc1cccc(C(=O)NN(C(=O)c2cc(C)cc(C)c2)C(C)(C)C)c1C,,inactive
